This is a sample that favours compounds with a hit; in the whole collection about 12% have one here.
CHOP inh: inhibitors of CHOP induction in ER stress response; 220,000 tested, 3.8% active; inhibition, % at 10 µM; CHO-K1 CHOP-promoter luciferase, tunicamycin-induced, 15-18 h; AID 2732;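 active = compounds that reduced the stress-induced luciferase reporter signal by more than about 70% of percent inhibition, limit read from the data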;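 note: 0% = tunicamycin plus vehicle and 100% = wells without tunicamycin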
Lmaj promast: Leishmania major promastigote growth inhibition. 200,000 tested, 9% active. AID 1063. inhibition, % at 10 µM. Leishmania major promastigotes, resazurin fluorescence viability; in the data active = inhibition above about 50%;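 note: promastigotes grown with compound for 44 hours at 28 °C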
Arbovirus anti: arbovirus infection inhibition; inhibition, % at 10 µM; 200,000 tested, 0.37% active; arbovirus infection cell-based antiviral screen; in the data active = inhibition above about 30%
WT yeast gro inh: growth inhibition of WT yeast, mitochondrial fusion screen; mitochondrial fusion phenotypic screen, WT strain; inhibition, % at 10 µM; 190,000 tested, 2.1% active; AID 1362; in the data active = inhibition above about 58%; tested in S. cerevisiae
* hit, by the source's call; nt = no result given.

SMILES | CHOP inh | Lmaj promast | Arbovirus anti | WT yeast gro inh
CCOc1ccc(NC(=O)CCCN2C(=S)NC(C)(C)CC2C)cc1 (stereo not drawn) | 2 | 59* | -2 | -15
Cc1ccc(-c2cc(-c3ccccc3[N+](=O)[O-])[nH]n2)c(O)c1 | 94* | 12 | -38 | 31
CCOC(=O)/C(C#N)=C/c1cn(CCOc2ccc(OC)cc2)c2ccccc12 | 16 | 10 | 8 | 4
CCn1cc(CNCc2cn(-c3ccccc3C)nc2-c2ccc(OC)c(F)c2)cn1 | 26 | 1 | -2 | -24
CCCC(CCC)C(=O)Oc1cc(C)[nH]c(=O)c1[N+](=O)[O-] | 0 | 0 | 3 | 8
O/N=C/c1ccnc(SCc2ccc(Cl)cc2)n1 | 19 | nt | nt | nt
CCCCNC(=S)N1CCn2cccc2C1c1ccc(F)cc1 (stereo not drawn) | 18 | 52* | -6 | 61*
CCOC(=O)C1=C(O)/C(=C/c2ccc(C)o2)SC1=NC(=O)c1ccccc1C | nt | 12 | nt | nt
CCN(CC)c1cc(C)c2cc(NC(=O)c3ccc(Br)o3)ccc2n1 | 25 | 80* | -36 | 15
CCOc1cc(-c2cc(-c3ccc(C)o3)nc(N)c2C#N)ccc1O | 51 | 33 | -14 | 14
COC1=C(OC)C(=O)C(CCCCCCCCCCO)=C(C)C1=O | -28 | nt | -22 | 29
CN(C)CCCNS(=O)(=O)c1ccc(Oc2ncc(C(F)(F)F)cc2Cl)cc1 | 18 | 95* | -24 | 0
CCN(CC)c1ccc2c(C)c(Cl)c(=O)oc2c1 | 18 | 4 | 6 | 11
Cc1ccc(SCc2nc(N)nc(Nc3ccccc3C)n2)c(C)c1 | 22 | 60* | 0 | 41
CCC1=NN(C(=O)CCc2ccccc2O)C(O)(C(F)(F)F)C1 (stereo not drawn) | 6 | 0 | 1 | 5
COc1ccc(C(=O)NC(=S)NC(C)C)cc1Br | 32 | -2 | 0 | 41
CCCc1nc2ccccc2c(C(=O)OCC(=O)Nc2ccc(S(=O)(=O)N3CCOCC3)cc2)c1CC | 12 | 18 | -28 | -1
C/C(=N\NC(=S)NC1CCCCC1)c1ccc(Cl)c(Cl)c1 | 44 | nt | nt | nt
COC(=O)CNC(=O)CSc1nc(N)cc(=O)[nH]1 | -18 | -3 | 3 | 0
Cc1nc2oc3ccc(F)cc3c(=O)c2cc1C(=O)NC(C)(C)C | 3 | 0 | -1 | -13
COc1ccc(NC(=S)NCCc2ccc(S(N)(=O)=O)cc2)c(OC)c1 | 8 | -2 | 14 | -16
O=C1C(C=NCc2ccco2)=C(O)c2ccccc21 | -11 | -12 | -5 | 7
COC(=O)c1ccsc1NC(=O)C1COc2ccccc2O1 (stereo not drawn) | 62 | -6 | 31* | 6
CCn1c(/N=C/c2ccccc2NS(=O)(=O)c2ccc(C)cc2)nc2ccccc21 | -10 | 85* | 14 | 23
Cn1nc(-c2ccccc2)cc1NC(=O)C1CCCCC1 | -4 | nt | nt | nt
SMILES | CHOP inh | Lmaj promast | Arbovirus anti | WT yeast gro inh
O=C1C2C3CCC(C3NCc3ccccc3)C2C(=O)N1Cc1ccccc1 (stereo not drawn) | 33 | 60* | -17 | 41
CCCOc1ccc(-c2csc(NC(=O)CN3C(=O)CCC3=O)n2)cc1 | -23 | -6 | 11 | 7
COc1cc(NC(=O)c2ccco2)ccc1NC(=O)C(C)C | 80* | -7 | -10 | 5
COc1ccccc1OCCCCCNCCO | 51 | 0 | 3 | 2
CC(C)(O)C#Cc1ccc(C(=O)NCc2ccccc2)s1 | nt | -3 | nt | nt
Cc1c(C(=O)NCCSCc2ccccc2Cl)cccc1[N+](=O)[O-] | 17 | 33 | -3 | 13
COc1ccccc1-c1cc(C(F)(F)F)nc(S(=O)(=O)CCCC(=O)O)n1 | -33 | 0 | 9 | -9
CCCCCCn1c(=O)[nH]c2nc3cc(N)ccc3nc2c1=O | 9 | 47 | -28 | -12
CCCN1C(=O)c2cccc3c(N4CCCCC4)ccc(c23)C1=O | -12 | 73* | -1 | -3
COc1ccc(/C=C(\C#N)c2n[nH]c(Cn3cncn3)n2)cc1 | -6 | 4 | 7 | 4
O=C(Nc1cccc(-c2nc3ncccc3o2)c1)c1sc2cc(Cl)ccc2c1Cl | 4 | 1 | 12 | 19
C=C(C)C1CCC(C)=C1COC(=O)Nc1ccccc1 (stereo not drawn) | 56 | 96* | -17 | 47
Cn1c(-c2ccc(Cl)cc2)cnc1NCc1cc2c(cc1[N+](=O)[O-])OCO2 | 52 | 98* | -3 | 6
CC(C(=O)OCC(=O)Nc1cccc(S(=O)(=O)N(C)C)c1)N1C(=O)c2ccccc2C1=O (stereo not drawn) | 12 | -1 | 4 | -14
CCOC(=O)c1cc(-c2ccccc2)sc1NC(=O)CN1C(=O)NC(CC)(c2ccc(F)cc2)C1=O (stereo not drawn) | 17 | 28 | -22 | 6
C=C1CCC2C(C)(C)[C@H](O)CC[C@@]2(C)[C@@H]1COc1cc(=O)oc2ccccc12 (stereo partly drawn) | 38 | 98* | -40 | 46
O=C(NCc1ccco1)c1ccc2ccccc2n1 | -15 | -3 | 0 | 28
O=C(NNC(=O)c1ccc(Oc2ccc(C3SCCS3)cc2)o1)c1ccc(Cl)cc1 | 40 | nt | nt | nt
OC(CN1CCN(Cc2ccc3c(c2)OCO3)CC1)c1c[nH]c2ccccc12 (stereo not drawn) | -1 | 91* | -11 | -5
Cc1nnc2n(c1=O)N=C(c1ccc(Cl)cc1)CS2 | 25 | 80* | 3 | 0
COc1ccc(OCC(=O)Nc2ccncc2)cc1 | 1 | nt | nt | nt
O=C(Nc1nc(-c2ccccc2)cs1)C1CCCO1 (stereo not drawn) | -3 | 7 | -2 | 2
O=C(c1cc(C2CC2)nc2ccccc12)N1N=C(C(F)F)CC1(O)C(F)F (stereo not drawn) | 29 | 14 | 12 | -4
FC(F)(F)c1nc(N2CCCC2)ncc1-c1nnnn1-c1ccccc1 | 72* | 17 | 4 | 60*
N/C(=N\OC(=O)CC1CCCCC1)c1cccc([N+](=O)[O-])c1 | 59 | 68* | -3 | 32
SMILES | CHOP inh | Lmaj promast | Arbovirus anti | WT yeast gro inh
CC(C)(C)n1nnnc1C(c1cccnc1)N1CCN(c2ccccc2)CC1 (stereo not drawn) | -11 | 78* | -4 | 5
COc1cc(CCCN2C(N)=NC[C@@H]2Cc2ccccc2)cc(OC)c1OC | -1 | nt | nt | nt
CCN=C1S/C(=C\c2ccc(-c3cccc(C(=O)O)c3)o2)C(=O)N1CC | 24 | 6 | 41* | -16
COc1ccc(OC)c(NC(=O)c2ccc(CSc3ncccn3)cc2)c1 | -5 | -4 | -15 | 2
CN(C)CCCN(C(=O)/C=C/c1cccs1)c1nc2c(F)cccc2s1 | 48 | 97* | -14 | 47
CC(=O)c1ccc(NC(=S)NCCc2ccccn2)cc1 | 12 | 71* | 4 | -17
C[C@H]1CC2C3CCC4=CC(=O)C=C[C@]4(C)[C@@]3(Cl)[C@@H](O)C[C@]2(C)[C@@]1(O)C(=O)CO (stereo partly drawn) | 7 | nt | nt | nt
CC(=O)N(C)c1nnc(-c2cnccn2)s1 | -11 | -3 | 7 | 74*

Screening data: PubChem BioAssay, several laboratories
